Assay outcomes: PubChem, National Center for Advancing Translational Sciences (NCATS)
Sampled rows, rich in hits. Any-hit rate of the full collection: about 19%.
KB-3-1 cytotox: KB-3-1 parental cell cytotoxicity; KB-3-1 viability, CellTiter-Glo ATP luminescence, 72 h; Potency, µM (series often up to 46.1 µM), most hits filed as cytotoxic; 1.4% of 400,000 active; AID 1347075; further: nearly all actives have a fitted effect of over 60% in size
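Luminescent ATP read-out (CellTiter-Glo) measures survival of drug-naive KB-3-1 cells after 72 h compound exposure at 37 °C. Titration series was screened from lowest to highest concentration, with DMSO vehicle plates as background controls.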
HT1080 IDH1KD tx: toxicity to HT-1080 IDH1 knockdown cells (counter line); HT-1080 IDH1 knockdown viability, ATP luminescence, 48 h; Potency, µM (doses to about 46.1 µM), for the others: at the top dose activity, negative = toxicity, most hits filed as cytotoxic; 2% of 360,000 active; AID 686971;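 further: 0% = DMSO wells and -100% = cell-free medium wells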
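After a 2 h attachment period, IDH1KD HT-1080 cells took pin-transferred compound for 48 h at 37 °C; ATP-based luminescence after 10 min room-temperature reagent incubation reported viability.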
DT40 TDP1 no CPT: qHTS for Inhibitors of human tyrosyl-DNA phosphodiesterase 1 (TDP1): qHTS in cells in absence of CPT. DT40 Tdp1-/- hTDP1 cells, no CPT, ATP luminescence, 48 h. Potency, µM (highest dose often 46.2 µM), for the others: at the top dose activity change, negative = growth inhibition, actives largely listed as inhibitors. 15% of 420,000 active; further: nearly all actives have a fitted effect of over 55% in size
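A cellular qHTS used chicken DT40 cells lacking endogenous Tdp1 but carrying stably transfected human TDP1. Compounds were applied without camptothecin, and cell growth kinetics were judged by ATP-dependent luminescence after ≥48 hr.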
KB-V1 MDR tox: kills drug-selected multidrug resistant KB-V1 cells; KB-V1 MDR cells viability, CellTiter-Glo, 72 h; Potency, µM (titrated, usually from 46.1 µM), most hits filed as cytotoxic; 3.4% of 400,000 active; further: nearly all actives have a fitted effect of over 60% in size
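In this primary screen, KB-V1 cells overexpressing P-gp are incubated with library compounds (lowest to highest concentration) for 72 h at 37 degrees C before a luminescent ATP viability read.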
HT1080NT lethal: kills 2HG-producing HT-1080-NT fibrosarcoma cells | HT-1080-NT fibrosarcoma viability, CellTiter-Glo ATP luminescence, 48 h | Potency, µM (highest dose often 46.1 µM), for the others: at the top dose activity, negative = less viability, usual class: cytotoxic | 1.6% of 360,000 active | AID 686970;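 further: NT is the 2HG producing partner of a matched IDH1 knockdown line; 0% = DMSO-treated cells and -100% = media-only wells without cells; nearly all actives have a fitted effect of over 55% in size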
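Compounds were tested in concentration-response format on HT-1080-NT cells for 48 hours at 37 degrees C. Cell viability came from CellTiter-Glo luminescence; curves were classified by r2, response magnitude and activity.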
DT40 TDP1 CPT: growth inhibition of DT40 Tdp1-/-;hTDP1 cells with camptothecin (screen for TDP1 inhibitors); chicken DT40 Tdp1-/-;hTDP1 cells + 20 nM CPT, ATP luminescence, 48 h; Potency, µM (titrated, usually from 46.2 µM), without a hit: at the highest dose activity change, negative = growth inhibition, most hits filed as inhibitors; 12% of 420,000 active; AID 686979; further: nearly all actives have a fitted effect of over 55% in size
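Chicken DT40 Tdp1-/- cells stably complemented with human TDP1 were seeded at 400 cells/well in medium containing 20 nM camptothecin, exposed to pin-transferred compounds, and grown at 37 °C for at least 48 hr. Viability was read as ATP luminescence.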
Active calls of the source: *; i = inactive; ? = inconclusive; . = no result shown; [ ] = another dose, or the depositor's remark. The call rests on the fitted dose curve; in most records, active means well fitted curve in the direction sought with a large enough effect; inconclusive means small, poorly fitted or top-dose-only effect, or another doubt; inactive means no such curve, though single readings can be large; an effect the other way counts as inactive or inconclusive. Unless noted, on the % scale 0 is the no-effect control and ±100 the full control effect; potency means the concentration at half of the fitted maximal effect.

SMILES | KB-3-1 cytotox | HT1080 IDH1KD tx | DT40 TDP1 no CPT | KB-V1 MDR tox | HT1080NT lethal | DT40 TDP1 CPT
CC(C)(C)C(=O)Nc1ccc2c(c1)C(=O)C(=O)c1ccccc1-2 | . | 0.794µM* | 0.708µM* | . | 0.794µM* | 0.708µM*
COc1ccc(OC)c(CN2CCOc3ccc(C(O)c4cccnc4)cc3C2)c1 (centres undefined) | . | . | -29.4% | . | . | 10.3%[9.04 µM]
Cc1cc(C)c(C)c(S(=O)(=O)NCC(=O)Nc2sc3c(c2C(N)=O)CCCC3)c1C | i | -7.5% | ? | i | -0.3% | ?
CCOC(=O)C1=C(CNCc2ccc(C)cc2)NC(=O)NC1c1cc(C)ccc1C (centres undefined) | i | -10.4% | ? | i | 0.8% | 20µM*
CCCOc1ccccc1NC(=O)/C=C/C(N)=O | i | 10µM* | 2.51µM* | i | ? | 1.26µM*
COc1cc(/C=C/c2nc(-c3ccccc3O)n[nH]2)cc(OC)c1OC | ? | ? | 14.6µM* | ? | ? | 20.6µM*
O=S(=O)(CCN(CCS(=O)(=O)C(F)(F)F)CC1CCCO1)C(F)(F)F (centres undefined) | i | -0.6% | 2.31µM* | i | 8.4% | 2.31µM*
COc1cccc(NC(=O)CSc2nc3ccccc3c(=O)n2CCCC(=O)N2CCCC2)c1 | i | -11.1% | ? | 2.59µM* | -12.3% | -19.6%
CCc1cc2c3c([nH]c2cc1S(=O)(=O)N1CCC2(CC1)OCCO2)CCCC3=O | i | -14.9% | 16.4µM* | i | -15.4% | 23.1µM*
COC(=O)N[C@H](C(=O)N[C@@H](Cc1ccccc1)[C@@H](O)CN(Cc1ccc(-c2ccccn2)cc1)NC(=O)[C@@H](NC(=O)OC)C(C)(C)C)C(C)(C)C | . | . | -11.6% | . | . | -17.2%
C=C[C@H]1CN2CC[C@H]1C[C@H]2[C@H](O)c1ccnc2ccc(OC)cc12 | i | -20.1% | . | i | -6.6% | .
CC(C)(C)c1ccc(-c2noc(CCC(=O)N3CCOCC3)n2)cc1 | i | -2.9% | 18.4µM* | ? | -10.5% | ?
Cc1ccc(C(c2nnnn2Cc2ccccc2)N2CCN(Cc3ccncc3)CC2)cc1 (centres undefined) | i | . | ? | i | . | ?
Cc1cc(=O)[nH]c(SCC(=O)/C=C2\N(C)c3ccccc3C2(C)C)n1 | i | ? | 9.2µM* | i | -13.7% | ?
COc1ccc(CCN2C(=O)N(c3ccc(F)cc3)C(=O)C2CC(=O)Nc2ccc(F)c(F)c2)cc1 (centres undefined) | i | . | 20.6µM* | i | . | 11.6µM*
C=CCN1C2CCCC1CC(NC(=S)Nc1ccc(Cl)cc1)C2 (centres undefined) | i | -9.3% | ? | i | -24.7% | 23.1µM*
NS(=O)(=O)c1ccc(NC(=S)NCc2ccco2)cc1 | i | 7.9% | -17.4% | i | 8.6% | -22.9%
COc1ccc(C(=O)N2CCC3(CCCN(Cc4ccccc4)C3)CC2)cc1 | . | . | -27.2% | . | . | -3.6%
CCc1nc2cc(C(=O)N3CCC[C@H]3C(=O)OC)cc(NC(=O)c3ccccc3OC)c2n1C | . | . | -20.8% | . | . | 18.5%[9.04 µM]
CCOc1cccc(C(=O)Nc2ccc(NC(=O)c3ccccc3)c(C)c2)c1 | i | ? | ? | i | ? | ?
COc1ccc(CCNC(=S)NCc2ccc(Cl)c(Cl)c2)cc1OC | i | ? | ? | i | ? | -2.5%
COc1cccc(-c2cn3c(n2)sc2cc(C(=O)NCCc4ccccc4)ccc23)c1 | . | . | 7.31µM* | . | . | 7.31µM*
COc1ccc(Cn2c(=O)[nH]c3cc(C(=O)N4CCN(c5cc(C)ccc5C)CC4)ccc3c2=O)cc1 | i | . | ? | i | . | ?
CCS(=O)(=O)c1ncc(Cl)c(C(=O)Nc2c(C(=O)Nc3cccc(C)c3)oc3ccccc23)n1 | i | . | 0.731µM* | i | . | 1.03µM*
CCOc1ccccc1NC(=O)CN1C(=O)COc2ccc(S(=O)(=O)N3CCCCC3)cc21 | . | . | 23.1µM* | . | . | 20.6µM*
SMILES | KB-3-1 cytotox | HT1080 IDH1KD tx | DT40 TDP1 no CPT | KB-V1 MDR tox | HT1080NT lethal | DT40 TDP1 CPT
CCOC(=O)c1sc2cccc(F)c2c1S(=O)(=O)NCc1ccccc1Cl | i | . | -18.5% | i | . | -26.7%
O=c1[nH]c(SCc2c(F)cccc2Cl)nc2c1CCC2 | i | . | ? | i | . | ?
CC1N=C2c3ccccc3N=C(SCC(=O)NCCc3ccc(Cl)cc3)N2C1=O (centres undefined) | i | . | -15.1% | i | . | ?
CCc1cc(C(=O)Nc2cc(S(=O)(=O)N(C)C)ccc2C)sc1C | i | -12.6% | 13µM* | 9.2µM* | -7.4% | 14.6µM*
CCN1C(=O)[C@@H]2[C@@H](c3ccc(-c4ccc(F)cc4)cc3)N3CCCC[C@@]3(C(=O)OC)[C@@H]2C1=O | i | ? | 23.1µM* | ? | -10.1% | ?
CCOC(=O)c1c(NC(=O)c2cccs2)sc2c1CCCC2 | i | 8.6% | -30.9% | i | 26.1% | -0.4%
CC1(c2nnc(-c3cccc(Cl)c3)o2)CC(c2cccnc2)=NO1 (centres undefined) | i | -2.3% | -12.6% | i | 2.4% | ?
